log2 fold change data for 8 targets are collected here from the supplement of paper PMC10849652.

Targets with a hit are over-represented here; the source holds about 7,900 in all. About 0.6% of all pairs of compound and target were hits. Values without a mark were called inactive.

What all share (experiment): log2 fold change, soluble protein after heating vs DMSO (PISA); higher = thermal stabilisation; K562 cells, 10 uM, 30 min; active = over 0.2 and 3.5 SD of the protein, either way, in both replicates (recomputed)
Compound in one experiment: Cc1ccc(NC(=O)c2ccc(CN3CC[C@H](N(C)C)C3)c(C(F)(F)F)c2)cc1Nc1nccc(-c2cncnc2)n1 [bafetinib]
A digest of the protocol:
(§1)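 K562 cells at 2×10^6 cells/mL were treated with 10 μM compound for 30 min. Aliquots were heated for 3 min across 48°C-58°C, pooled, and extracted in PBS with 0.5% NP-40 at 4°C; soluble protein was the supernatant after 21,000xg for 90 min. Soluble protein was quantified by TMTpro 16plex LC-MS/MS with channel sums equalised, and reported as log2 fold change in thermal stability against DMSO controls, with values from duplicates.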

Compound in experiment [1]: Cc1cccc(CC(=O)N2CCc3c2ccc(-c2cn(C)c4ncnc(N)c24)c3F)n1
A digest of the protocol:
as §1

Compound in another experiment: Cc1cn(-c2cc(NC(=O)c3ccc(C)c(Nc4nccc(-c5cccnc5)n4)c3)cc(C(F)(F)F)c2)cn1 [nilotinib]
Summed up:
as §1

Compound in experiment [2]: Cc1nc(Nc2n[nH]c3c2CN(C(=O)N[C@H](CN(C)C)c2ccccc2)C3(C)C)c2sccc2n1
Summed up:
as §1

Compound in a further experiment: Cc1nc(Nc2ncc(C(=O)Nc3c(C)cccc3Cl)s2)cc(N2CCN(CCO)CC2)n1 [dasatinib]
A digest of the protocol:
as §1

Compound in experiment [3]: Cc1ncc(-c2ccnc(Nc3ccc(S(C)(=O)=O)cc3)n2)n1C(C)C
A digest of the protocol:
as §1

Compound in experiment [4]: Cn1cc(-c2ccc3c(c2)CCN3C(=O)Cc2cccc(C(F)(F)F)c2)c2c(N)ncnc21
Summed up: as §1

Compound in experiment [5]: Cn1cc(-c2ccc3nnc(C(F)(F)c4ccc5ncccc5c4)n3n2)cn1
A digest of the protocol: as §1

Compound in another experiment: Cn1cncc1[C@@](N)(c1ccc(Cl)cc1)c1ccc2c(c1)c(-c1cccc(Cl)c1)cc(=O)n2C [tipifarnib]
Summed up: as §1

Compound in another experiment: FC(F)(F)c1ccc(/C=C/c2nc(COc3ccc(CCCCn4ccnn4)cc3)co2)cc1 [mubritinib]
Summed up: as §1

Compound in experiment [6]: NC(=O)Nc1cc(-c2cccc(F)c2)sc1C(=O)N[C@H]1CCCNC1
Summed up: as §1

Compound in experiment [7]: NC(=O)c1cnc(N[C@@H]2CCCC[C@@H]2N)nc1Nc1cccc(-n2nccn2)c1
A digest of the protocol:
as §1

Compound in experiment [8]: NC1(c2ccc(-c3nc4ccn5c(=O)[nH]nc5c4cc3-c3ccccc3)cc2)CCC1
A digest of the protocol:
as §1

Compound in another experiment: Nc1ccccc1NC(=O)c1ccc(CNC(=O)OCc2cccnc2)cc1 [entinostat]
A digest of the protocol:
as §1

Compound in a further experiment: O=C(CCCCCCC(=O)Nc1ccccc1)NO [vorinostat]
Summed up:
as §1

Compound in the next experiment: O=C(CCCCCCNC(=O)c1cnc(N(c2ccccc2)c2ccccc2Cl)nc1)NO [citarinostat]
A digest of the protocol: as §1

Compound in a further experiment: O=C(O)c1ccc2c(c1)nc(Nc1cccc(Cl)c1)c1ccncc12 [silmitasertib]
A digest of the protocol: as §1

Compound in experiment [9]: O=C1NC(=O)C(c2cnc3ccccn23)=C1c1cn2c3c(cc(F)cc13)CN(C(=O)N1CCCCC1)CC2
Summed up:
as §1

Compound in experiment [10]: c1cc(OCCN2CCCCC2)cc(-c2n[nH]c3ccc(-c4nnc[nH]4)cc23)c1
Summed up: as §1

Compound in experiment [11]: NCC(=O)Nc1ccc(-n2nc(C(F)(F)F)cc2-c2ccc3c(ccc4ccccc43)c2)cc1
Summed up:
as §1

Sequence of UniProt P28065 (P28065 whole entry, looked up): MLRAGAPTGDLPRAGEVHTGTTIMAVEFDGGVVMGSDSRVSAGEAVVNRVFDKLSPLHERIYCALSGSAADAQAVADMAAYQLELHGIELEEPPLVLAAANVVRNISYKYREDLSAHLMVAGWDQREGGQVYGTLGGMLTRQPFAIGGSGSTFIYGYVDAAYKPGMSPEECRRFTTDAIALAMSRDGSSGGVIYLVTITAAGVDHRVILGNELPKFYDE
Sequence of UniProt Q96HA1 (Q96HA1 whole entry, looked up): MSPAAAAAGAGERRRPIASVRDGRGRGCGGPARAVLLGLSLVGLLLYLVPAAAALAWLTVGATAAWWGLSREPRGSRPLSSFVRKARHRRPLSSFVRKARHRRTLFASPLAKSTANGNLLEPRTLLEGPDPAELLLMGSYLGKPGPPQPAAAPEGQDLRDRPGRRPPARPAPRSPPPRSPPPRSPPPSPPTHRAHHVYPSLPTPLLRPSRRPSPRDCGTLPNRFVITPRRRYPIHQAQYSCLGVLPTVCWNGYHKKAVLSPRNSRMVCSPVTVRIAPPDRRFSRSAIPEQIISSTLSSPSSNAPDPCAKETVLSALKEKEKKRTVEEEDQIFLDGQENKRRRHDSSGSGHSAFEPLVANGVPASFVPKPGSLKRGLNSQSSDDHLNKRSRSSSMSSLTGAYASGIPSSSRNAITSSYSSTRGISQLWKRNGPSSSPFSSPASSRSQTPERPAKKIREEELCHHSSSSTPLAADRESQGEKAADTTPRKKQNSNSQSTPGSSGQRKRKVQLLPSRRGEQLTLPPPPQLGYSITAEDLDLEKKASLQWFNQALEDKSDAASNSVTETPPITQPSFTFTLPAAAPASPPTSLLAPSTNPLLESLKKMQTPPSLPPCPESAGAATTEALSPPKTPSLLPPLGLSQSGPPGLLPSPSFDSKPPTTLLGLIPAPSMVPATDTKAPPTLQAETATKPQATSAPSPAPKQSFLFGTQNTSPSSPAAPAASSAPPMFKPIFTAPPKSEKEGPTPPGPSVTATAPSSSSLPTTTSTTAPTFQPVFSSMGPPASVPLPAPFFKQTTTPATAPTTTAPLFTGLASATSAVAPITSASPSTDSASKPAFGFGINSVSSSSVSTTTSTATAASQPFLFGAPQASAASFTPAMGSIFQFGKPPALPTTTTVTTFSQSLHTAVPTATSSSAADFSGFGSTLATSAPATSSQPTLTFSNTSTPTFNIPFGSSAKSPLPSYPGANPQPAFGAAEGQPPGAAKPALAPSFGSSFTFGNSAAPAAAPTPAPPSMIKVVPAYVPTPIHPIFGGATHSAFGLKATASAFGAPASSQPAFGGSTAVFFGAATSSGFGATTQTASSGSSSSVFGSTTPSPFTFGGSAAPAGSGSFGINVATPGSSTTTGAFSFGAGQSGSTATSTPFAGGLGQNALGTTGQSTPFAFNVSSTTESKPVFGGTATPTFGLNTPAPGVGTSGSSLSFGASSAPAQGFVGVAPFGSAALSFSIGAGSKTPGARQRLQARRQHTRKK
Sequence of UniProt Q9H307 (Q9H307 whole entry, looked up): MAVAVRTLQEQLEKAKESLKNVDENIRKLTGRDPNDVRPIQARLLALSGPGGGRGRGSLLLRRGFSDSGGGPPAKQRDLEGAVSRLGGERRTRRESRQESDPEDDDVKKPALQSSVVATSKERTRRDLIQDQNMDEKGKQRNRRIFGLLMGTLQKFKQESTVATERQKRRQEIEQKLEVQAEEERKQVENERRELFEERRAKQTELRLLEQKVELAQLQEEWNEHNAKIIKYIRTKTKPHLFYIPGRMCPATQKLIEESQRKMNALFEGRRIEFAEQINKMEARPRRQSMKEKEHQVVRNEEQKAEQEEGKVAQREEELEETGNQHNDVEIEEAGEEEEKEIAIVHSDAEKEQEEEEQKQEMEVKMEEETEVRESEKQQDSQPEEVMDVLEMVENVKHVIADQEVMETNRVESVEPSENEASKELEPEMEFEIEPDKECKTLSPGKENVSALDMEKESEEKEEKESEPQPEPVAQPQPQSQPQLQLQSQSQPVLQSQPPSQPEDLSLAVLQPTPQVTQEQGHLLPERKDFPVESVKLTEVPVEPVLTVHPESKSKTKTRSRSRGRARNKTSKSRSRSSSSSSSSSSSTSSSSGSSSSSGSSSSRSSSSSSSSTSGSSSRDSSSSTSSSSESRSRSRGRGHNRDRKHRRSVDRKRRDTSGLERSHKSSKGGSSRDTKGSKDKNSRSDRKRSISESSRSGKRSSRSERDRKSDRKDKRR
Sequence of UniProt P54619 (P54619 whole entry, looked up): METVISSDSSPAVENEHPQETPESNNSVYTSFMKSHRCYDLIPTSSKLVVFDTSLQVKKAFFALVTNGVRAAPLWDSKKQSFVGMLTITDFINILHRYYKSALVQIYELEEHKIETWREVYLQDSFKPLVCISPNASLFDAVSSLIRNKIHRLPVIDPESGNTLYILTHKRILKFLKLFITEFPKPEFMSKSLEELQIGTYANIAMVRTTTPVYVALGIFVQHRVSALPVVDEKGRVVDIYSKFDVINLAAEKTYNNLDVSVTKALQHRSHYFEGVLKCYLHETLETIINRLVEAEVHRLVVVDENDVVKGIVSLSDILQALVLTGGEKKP
Sequence of UniProt Q02156 (Q02156 whole entry, looked up): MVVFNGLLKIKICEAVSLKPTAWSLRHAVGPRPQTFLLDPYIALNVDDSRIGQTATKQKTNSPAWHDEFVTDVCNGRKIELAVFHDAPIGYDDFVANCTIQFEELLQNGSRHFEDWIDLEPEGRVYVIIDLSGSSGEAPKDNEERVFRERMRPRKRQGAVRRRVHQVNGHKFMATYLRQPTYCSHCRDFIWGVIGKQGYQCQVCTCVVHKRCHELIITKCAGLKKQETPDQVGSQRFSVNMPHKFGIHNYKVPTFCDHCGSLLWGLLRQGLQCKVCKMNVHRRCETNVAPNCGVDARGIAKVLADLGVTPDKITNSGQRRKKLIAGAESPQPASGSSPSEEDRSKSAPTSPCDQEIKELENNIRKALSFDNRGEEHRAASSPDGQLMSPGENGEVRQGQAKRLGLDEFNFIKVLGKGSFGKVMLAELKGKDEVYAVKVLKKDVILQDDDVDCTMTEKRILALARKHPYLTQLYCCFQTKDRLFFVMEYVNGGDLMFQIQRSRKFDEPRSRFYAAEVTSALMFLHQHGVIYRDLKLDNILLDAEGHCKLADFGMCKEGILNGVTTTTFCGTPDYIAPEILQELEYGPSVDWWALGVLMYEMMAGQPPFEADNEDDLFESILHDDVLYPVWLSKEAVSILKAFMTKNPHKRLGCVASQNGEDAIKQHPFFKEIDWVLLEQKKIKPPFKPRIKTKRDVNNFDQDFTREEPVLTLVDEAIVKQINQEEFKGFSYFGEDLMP
Sequence of UniProt Q8N5Y8 (Q8N5Y8 whole entry, looked up): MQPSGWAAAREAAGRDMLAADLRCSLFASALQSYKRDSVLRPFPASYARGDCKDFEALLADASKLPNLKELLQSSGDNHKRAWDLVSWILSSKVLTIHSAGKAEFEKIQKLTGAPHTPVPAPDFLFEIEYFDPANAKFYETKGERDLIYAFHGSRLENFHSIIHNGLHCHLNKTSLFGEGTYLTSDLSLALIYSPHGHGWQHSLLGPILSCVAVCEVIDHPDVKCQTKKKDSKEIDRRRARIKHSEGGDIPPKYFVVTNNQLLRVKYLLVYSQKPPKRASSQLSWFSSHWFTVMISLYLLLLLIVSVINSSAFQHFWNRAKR
Sequence of UniProt Q7RTV0 (Q7RTV0 whole entry, looked up): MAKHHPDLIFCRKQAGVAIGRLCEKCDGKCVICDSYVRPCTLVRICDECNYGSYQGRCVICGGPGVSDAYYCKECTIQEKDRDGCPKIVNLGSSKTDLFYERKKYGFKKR

PNN (UniProt Q9H307): the log2 fold change with bafetinib is -0.08; in [1], -0.008; with nilotinib, -0.028; in experiment [2] it was -0.344 (active); in the experiment with dasatinib, 0.062; in [3] it was -0.039. Moreover, the log2 fold change is 0.028 in experiment [4]; 0.231 in [5]; 0.255 in the experiment with tipifarnib; -0.098 in the experiment with mubritinib; -0.018 in [6]; -0.24 in experiment [7]. Moreover, the log2 fold change in [8] is 0.053; with entinostat, 0.021; with vorinostat, 0.045; with citarinostat it was -0.077; with silmitasertib, -0.124; in [9] it was 0.106. The log2 fold change in [10] is -0.446 (active).

Turning to PCBP2 (UniProt F8VRH0), the log2 fold change with bafetinib is 0.293; in [1], -0.039; in the experiment with nilotinib it was -0.347; in [2] it was -0.215; in the experiment with dasatinib, -0.146; in [3], -0.009. Further, the log2 fold change in experiment [4] was 0.112; with tipifarnib it was 0.067; with mubritinib, 0.129; in experiment [6], 0.187; in experiment [7], -0.017; in experiment [8], -0.175. Also, the log2 fold change in experiment [11] is 0.013; with entinostat, 0.051; with vorinostat, 0.247; in the experiment with citarinostat, 0.006; with silmitasertib, -0.105; in experiment [9], 0.144. Further, in experiment [10], the log2 fold change was -0.01.

Regarding PRKCE (UniProt Q02156), the log2 fold change with bafetinib was 0.001; in experiment [1], 0.02; with nilotinib it was -0.024; in experiment [2], -0.335 (active); in the experiment with dasatinib it was -0.118; in [3] it was 0.004. In addition, the log2 fold change was 0.051 in experiment [4]; -0.049 with tipifarnib; 0.052 with mubritinib; -0.068 in experiment [6]; -0.084 in experiment [7]; -0.177 in experiment [8]. Besides, the log2 fold change was -0.078 in experiment [11]; 0.01 with entinostat; 0.107 with vorinostat; -0.019 with citarinostat; -0.016 in the experiment with silmitasertib; -0.018 in [9]. In [10], the log2 fold change was -0.055.

Take PRKAG1 isoform 3 (UniProt P54619): the log2 fold change is -0.098 with bafetinib; 0.001 in experiment [1]; -0.079 with nilotinib; -0.189 in [2]; -0.056 with dasatinib; -0.01 in experiment [3]. Also, the log2 fold change in [4] is 0.001; in experiment [5] it was 0.022; with tipifarnib it was 0.007; with mubritinib, -0.052; in experiment [6] it was -0.105; in experiment [7] it was -0.033. Moreover, the log2 fold change in [8] is -0.069; in experiment [11], -0.045; with entinostat, 0.017; with vorinostat it was 0.071; with citarinostat it was 0.04; in the experiment with silmitasertib, 0.016. Further, the log2 fold change is -0.042 in experiment [9] and -0.091 in [10].

For PARP16 isoform 3 (UniProt Q8N5Y8), the log2 fold change in the experiment with bafetinib was 0.096; in experiment [1], -0.005; with nilotinib, -0.034; in [2] it was -0.019; in the experiment with dasatinib it was -0.009; in experiment [3] it was 0.053. Further, the log2 fold change in experiment [4] is 0.011; with tipifarnib, -0.092; with mubritinib it was 0.089; in experiment [6], 0.116; in [7] it was 0.077; in experiment [8] it was 0.239. For the same target, the log2 fold change is -0.036 in experiment [11]; 0.053 with entinostat; 0.117 with vorinostat; 0.006 with citarinostat; -0.197 with silmitasertib; -0.022 in experiment [9]. Also, in [10], the log2 fold change is -0.065.

On to PHF5A (UniProt Q7RTV0), for which the log2 fold change with bafetinib was -0.097; in experiment [1] it was -0.047; with nilotinib it was -0.018; in [2], 0.012; with dasatinib, 0.102; in experiment [3] it was 0.086. For the same target, the log2 fold change was -0.031 in experiment [4]; 0.03 in experiment [5]; 0.031 with tipifarnib; -0.025 with mubritinib; -0.004 in experiment [6]; 0.009 in experiment [7]. The log2 fold change in [8] is 0.101; in [11] it was 0.051; with entinostat it was -0.017; with vorinostat it was -0.08; with citarinostat, 0.014; with silmitasertib, 0.082. In addition, the log2 fold change is -0.024 in experiment [9] and -0.003 in [10].

With PSMB9 (UniProt P28065), the log2 fold change with bafetinib is -0.22; in experiment [1], -0.122; in experiment [4] it was 0.054; in the experiment with tipifarnib it was 0.03; in experiment [6], -0.122; in experiment [7] it was -0.102. Moreover, the log2 fold change in [11] is 0.029; with entinostat it was -0.118; in the experiment with vorinostat it was 0.086; in the experiment with citarinostat it was -0.028; in [9], -0.061; in [10] it was 0.

As to POM121 (UniProt Q96HA1), the log2 fold change is -0.114 in the experiment with bafetinib; 0.012 in [1]; 0.135 with nilotinib; 0 in experiment [2]; -0.051 in the experiment with dasatinib; -0.177 in [3]. In addition, the log2 fold change in experiment [4] is -0.081; in experiment [5], -0.063; with tipifarnib, 0.021; in experiment [6], -0.015; in experiment [7] it was -0.199; in experiment [11], -0.083. The log2 fold change in the experiment with entinostat was 0.01; with vorinostat, 0.055; with citarinostat it was 0.045; in experiment [9] it was 0.05; in experiment [10] it was -0.045.
